This passage reports growth results from PubChem BioAssay (NCI).

Structures are written as SMILES. This is part of a sample that, as a whole, favours compounds with a hit. Of some 83,000 tested, about 20% had one in any assay.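 For each line, cells grew in 96-well plates with the test compound present at a single concentration for 48 hours.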 Calls of active or inactive are those of the source. The calls were made as follows: active = growth percent below 10; inactive = the rest.

The subject of this assay is SK-MEL-28 melanoma. Kind of assay: NCI-60 one-dose screen, 48 h (100 = growth as untreated, 0 = no growth, -100 = all killed). As to conditions: 10 µM.
For `COc1cc2c3c(n(CCCNC(C)C)c(=O)c2cc1OC)-c1nc2c(cc1C3=O)OCO2`, the growth was 49.2% (inactive).
The figure for `COc1ccc2cc([C@H](C)C(=O)NCc3ccccc3)ccc2c1` is 64.4% (inactive).
As for `O=C(Cn1nc(-c2ccccc2)ccc1=O)NNC(=S)NC1CCCCC1`, the figure is 108% (inactive).
The figure for `CN1CCCN(Cc2ccc(C(=O)Nc3cccc(Nc4ccc5cc(O)ccc5n4)c3)cc2C(F)(F)F)CC1` is -67.9% (active); for `O=C1Nc2cc(Cl)ccc2/C1=C/c1cccc(OCc2ccccc2)c1` it is 4.09% (active); for `C/C(=C\CC/C=C(\C)CC/C=C(\C)CC[C@@H](O)C(C)(C)O)CC/C=C(\C)CC[C@@H](O)C(C)(C)O` it is 38% (inactive).
As to `O=C(c1ccc([N+](=O)[O-])c([N+](=O)[O-])c1O)n1[nH]c(=O)c2ccccc2c1=O`, the growth is 92.7% (inactive).
As for `O=C(O)CCCCCCCCCCN1C(=O)/C(=C/c2cnc(-c3ccc(Cl)cc3)s2)SC1=S`, the figure is 40% (inactive); as for `O=C1Nc2ccc(F)cc2/C1=C/c1cccc(OCc2ccccc2)c1`, 36.2% (inactive).
The figure for `COc1ccc(-c2nc(S(=O)(=O)c3ccccc3)c(S(C)(=O)=O)o2)cc1` is -82.9% (active); for `COc1ccc(C(=O)NC(=S)N2CCN(c3ncnc4c3cnn4-c3ccccc3)CC2)cc1` it is 50% (inactive).
Consider `C=CC(=O)Nc1nc(-c2cccc(NS(=O)(=O)c3cccc4c(N(C)C)cccc34)c2)cs1`, for which the growth is -93.6% (active).
As for `Cc1cc(=O)oc2cc(OCCCCOc3ccc(/C=C/C(=O)Nc4cccc(Cl)c4)cc3)ccc12`, the figure is 86.8% (inactive); as for `COc1ccccc1C(=O)NNC(=O)CSc1nc2c(c(=O)[nH]1)CCCC2`, 110% (inactive).
As to `NC1=NC(c2ccccc2Cl)N=C(Nc2nn[nH]n2)N1` (configuration not stated), the growth was 124% (inactive).
The figure for `COc1ccc2nc(Cl)c(-c3cc(-c4ccccc4)nc(=O)[nH]3)cc2c1` is 97.7% (inactive).
The figure for `O=c1[nH]n(C(=S)N/N=C/c2ccc(F)cc2)c(=O)c2ccccc12` is 91.5% (inactive); for `O=C(CS(=O)(=O)c1oc(-c2ccc(Cl)cc2)nc1S(=O)(=O)c1ccccc1)N1CCCC1` it is -100% (active).
As to `O=C1Nc2cc(Cl)ccc2/C1=C/c1cccc(OCc2ccc(Br)cc2F)c1`, the growth is 36.4% (inactive).
Consider `Cc1nc2c(cnn2-c2ccccc2)c(=O)n1-c1ccc(NC(=O)c2ccc(F)cc2)cc1`, for which the growth is 83.8% (inactive).
As for `S=c1nc(-c2ccccc2)cc(-c2cc3ccccc3nc2Cl)[nH]1`, the figure is 65.2% (inactive); as for `Cc1ccc(C(=O)Nc2ccc(-n3c(C)nc4c(cnn4-c4ccccc4)c3=O)cc2)cc1`, 80.7% (inactive); as for `Cc1cc(C)nc(NS(=O)(=O)c2ccc(N/C(N)=N/c3nccc(-c4cccs4)n3)cc2)n1`, 106% (inactive).
As for `COc1ccc(CN2[C@H](C(=O)NCc3ccc(C(=O)NO)cc3)Cc3c([nH]c4ccccc34)[C@H]2C2CC2)cc1`, the figure is 43.7% (inactive); as for `O=C1Nc2ccc(Cl)cc2/C1=C/c1cccc(OCc2ccccc2)c1`, 46.9% (inactive); as for `O=C(Cn1cc(CSc2nnc3oc4ccccc4n23)nn1)Nc1ccc(Br)cc1`, 89.7% (inactive).
The figure for `CCN1CCN(c2ccc(NC(=O)Nc3ccc(-c4cc(C(=O)NC)c5ncccc5n4)cc3)cc2C(F)(F)F)CC1` is -100% (active); for `COc1ccc(-c2nc(S(=O)(=O)c3ccc(C)cc3)c(S(=O)(=O)CC(=O)N(C)Cc3ccccc3)o2)cc1` it is 64.8% (inactive).
In the case of `COC[C@@H](CC(C)C)N=C1NC(=O)/C(=C/c2ccc3ncsc3c2)N1`, the growth is 0.97% (active).
As for `CC(C)Sc1nc(NC2CC2)c(C#N)c(-c2ccccc2)n1`, the figure is 110% (inactive); as for `CCOC(=O)N/C(=C1/OCCN1C)[P+](c1ccccc1)(c1ccccc1)c1ccccc1`, 61.3% (inactive); as for `CS(=O)(=O)Nc1ccc(-c2ccc3c(c2)ncn3-c2ccc(NC(=O)Nc3ccc(Cl)c(C(F)(F)F)c3)cc2)cc1`, -78.1% (active).
As for `CN1CCc2c(sc3ncnc(N/N=C/c4cn(-c5ccccc5)nc4-c4ccc(Cl)cc4)c23)C1`, the figure is 45% (inactive); as for `CC1(c2ccccc2)NC(=O)N(CC(=O)Nc2ccc(C(=O)/C=C/c3ccc(Br)cc3)cc2)C1=O` (configuration not stated), 48.9% (inactive).
The figure for `O=C(CN1CCN(c2ncnc3c2cnn3-c2ccccc2)CC1)Nc1nncs1` is 72.3% (inactive).
With `COc1ccc(C=CC(=O)c2ccc(-n3c(C)nc4c(cnn4-c4ccccc4)c3=O)cc2)cc1`, the growth is 90.4% (inactive).
The figure for `O=C(c1ccc(-n2c(=O)[nH]c3ccccc3c2=O)cc1)N1CCOCC1` is 108% (inactive).
